Screening results (PubChem BioAssay)
Shown are actives, neighbours in structure and some others; about 11% of the full set was active somewhere.
HEK cytotox: Cytotoxic Profiling in HEK 293 Cell Line of Diverse Libraries Using Quantitative High-Throughput Screening; HEK 293 viability, ATP luminescence (CellTiter-Glo), 48-72 h; Potency, µM (highest dose often 115 µM), inactives show top-dose activity change, negative = cytotoxicity, actives largely listed as inhibitors; hit rate 6.6% among 94,000; further: nearly all actives have a fitted effect of over 60% in size
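Read-out: CellTiter-Glo ATP luminescence. Cells: HEK 293, 250 cells/well. Exposure: 48 or 72 hr, 37 degree Celsius.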
NPR1 antag: Natriuretic polypeptide receptor (hNpr1) antagonism - Primary qHTS. HEK293 hNpr1 GloSensor cGMP, ANP-stimulated luminescence. hit rate 1.6% among 76,000. Potency, µM (titrated, usually from 46.3 µM), for inactives: at the highest dose activity change, negative = inhibition, actives largely listed as inhibitors. Atrial natriuretic peptide receptor 1 (Homo sapiens), P16066. AID 1347048, 2019; calls by dose curve; further: nearly all actives have a fitted effect of over 60% in size
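HEK293 cells stably expressing human Npr1 and cGMP GloSensor pGS-40F, loaded 2 h with 2% GloSensor reagent, given compound 30 min at room temperature. Luminescence read before and 20 min after 0.1 nM hNppA.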
Luciferase inh: Firefly luciferase inhibition profiling of diverse chemical library using quantitative high-throughput screening; Luciferin 4-monooxygenase (Photinus pyralis), P08659; purified P. pyralis luciferase, luminescence, biochemical; Potency, µM (series often up to 115 µM), actives largely listed as inhibitors; hit rate 2.5% among 76,000; further: nearly all actives have a fitted effect of over 65% in size
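Luminescence read by CCD imaging after purified firefly luciferase (10nM final) was added to substrate buffer holding 10uM D-luciferin and 10uM ATP, pH 7.5, pre-dosed with compound.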
3T3 cytotox: Cytotoxic Profiling in NIH 3T3 Cell Line of Diverse Libraries Using Quantitative High-Throughput Screening. hit rate 4.3% among 94,000. Potency, µM (top dose mostly 96.7 µM), for inactives: top-dose activity change, negative = cytotoxicity, actives largely listed as inhibitors. AID 1345082, 2018. NIH 3T3 viability, CellTiter-Glo ATP luminescence, 48-72 h; further: nearly all actives have a fitted effect of over 55% in size
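Cells were seeded at 400 per well, treated with pin-transferred compound, and kept 48 or 72 hr at 37 °C before CellTiter-Glo addition and luminescence imaging of cellular ATP.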
Starred values were filed as active, the others as inactive; i = inactive; ? = inconclusive; . = no result given; ! = not active in a repeat; [ ] = another dose, or the depositor's remark. Unless noted, the call rests on the fitted dose curve; in most records, active means well fitted curve in the direction sought with a large enough effect; inconclusive means small, poorly fitted or top-dose-only effect, or another doubt; inactive means no such curve, though single readings can be large; an effect the other way counts as inactive or inconclusive. On the % scale 0 is the no-effect control and ±100 the full control effect; potency means the concentration at half of the fitted maximal effect.

SMILES | HEK cytotox | NPR1 antag | Luciferase inh | 3T3 cytotox
Cc1ccc(-c2ccc(CN)cc2)cc1Cl | 32µM* | . | . | 32µM*
CC(C)NC(=O)C1CCN(Cc2ccccc2-c2ccccc2F)CC1 | -13% | . | . | -25%
CN1CCC(Oc2ncccc2NC(=O)c2ccncc2)C1 (stereo unspecified) | 6% | -1% | i | i
O=C1NCc2ccccc2CC12CCN(Cc1cc(F)ccc1O)C2 (stereo unspecified) | -19% | . | . | -7%
O=C(c1ccccc1F)N1CCN(c2nccc(Nc3ccccc3F)n2)CC1 | 35µM* | . | . | ?
C=CCNC(=O)c1cccn2cncc12 | -18%[230 µM] | -2%[70.6 µM] | i | -2%[174 µM]
O=C(NCC1CN(C(=O)Cc2ccc(OC(F)(F)F)cc2)CC12CN(c1ccccc1)C2)Nc1ccccc1 (stereo unspecified) | ? | -8% | i | 28µM*
O=S(=O)(N[C@H]1[C@H](O)[C@H](O)C[C@@H]1c1ccccc1)c1ccc(C(F)(F)F)cc1 | -9%[172 µM] | 0%[70.6 µM] | i | i
CN(C)c1ccc(CNC2(Cc3cc(-c4ccccc4)on3)COC2)cc1 | 89µM* | -7%[70.6 µM] | i | -26%[174 µM]
COCCN1Cc2nc(-c3cnn(Cc4ccccc4)c3)ccc2OCC1=O | ? | -18%[70.6 µM] | i | 45µM*
CCN(CC)C(=O)CCc1c(C)nn(-c2ccc(F)cc2)c1Oc1ccccc1F | ? | -25% | i | ?
O=C(O)CCn1ncc2cc(OCC3CCN(C(=O)CC4CC4)CC3)ccc21 | 3%[172 µM] | 6%[70.6 µM] | ? | 50µM*
O=C(Nc1ccc(Cl)cc1Cl)N1CCc2[nH]c3ccc(F)cc3c2C1 | ? | -17% | i | ?
COc1ccccc1CN1CCNc2cnc(Nc3ccccc3)cc2C1 | 89µM* | -1%[70.6 µM] | i | ?
COC(=O)N1CCCC(N2C(=O)c3c(c(C)nn3-c3ccccc3)C2C)C1 (stereo unspecified) | ? | . | . | -26%
COc1ccc(-c2cc(N3CCCC(NC(=O)c4sccc4C)C3)n[nH]2)cc1 (stereo unspecified) | ? | -13% | 25µM* | -26%
C#CCNC(=O)c1ccc2oc(-c3cccnc3OC)nc2c1 | -20% | . | . | -20%
O=C(c1cc2ccccc2[nH]1)N1CCN2CCS(=O)(=O)N(C3CC3)C(=O)C2C1 (stereo unspecified) | ? | . | . | -24%
CCNC(=O)c1cccnc1OC1CCN(C(=O)Cc2cccc(Cl)c2)C1 (stereo unspecified) | 4% | 4% | i | -2%
Cn1cccc1C(=O)N1CC(Oc2ccc(-c3nc(-c4ccccc4)no3)cc2)C1 | ? | -15% | ? | -27%
CN(c1ccccc1)c1ccc2c(n1)CN(Cc1ccccc1)C(=O)CO2 | 89µM* | ? | 50µM* | 79µM*
Cc1ccc(CNC(=O)N2CC(Oc3cccc(-c4nc(C)no4)c3)C2)cc1 | 45µM* | -13% | i | ?
COc1ccccc1-c1nnc2ccc(C(=O)N3CCN(C)CC3)cn12 | -3% | . | . | 5%
N#Cc1cccc(CN2Cc3[nH]cnc3C[C@H]2c2nc(-c3ccccc3)no2)c1 | 89µM* | -11%[70.6 µM] | 63µM* | ?
COc1ccccc1N1CCCc2ncc(C(=O)Nc3cccnc3)cc21 | 100µM* | -19%[70.6 µM] | i | ?
SMILES | HEK cytotox | NPR1 antag | Luciferase inh | 3T3 cytotox
Cn1ncc2c(C(=O)Nc3ccc(F)cc3)cc(-c3ccccc3C(F)(F)F)nc21 | 28µM* | . | . | ?
Cc1cccc(C)c1N1C(C(=O)OC(C)(C)C)=C(O)c2ccccc2S1(=O)=O | ? | . | . | 20µM*
O=C1CC(c2ccccc2)N(C(=O)CNC(=O)c2cc3ccccc3[nH]2)CCCCCN1 (stereo unspecified) | -24% | -12% | i | -13%
Cc1cc(C)cc(-c2ccc(CN3CCCC(NC(=O)c4ccc(Cl)nc4)C3)cc2)c1 (stereo unspecified) | ? | . | . | -12%
CCCc1cc(C(=O)N2CCCC(Cc3ccccc3F)(C(=O)OCC)C2)n(C)n1 (stereo unspecified) | 18µM* | -23% | i | ?
Cc1ccc(Nc2ccnc(N3CCC(C(=O)NCC4CCCCCC4)CC3)n2)cc1 | ? | . | . | 18µM*
O=C(NCCc1ccc(Cl)cc1)C1CCCN(Cc2cccc(-c3ccsc3)c2)C1 (stereo unspecified) | 22µM* | . | . | 14µM*
Cc1ccc(NC(=O)c2cc(-c3ccc(Cl)cc3Cl)c3nncn3n2)cc1 | 0% | . | . | -19%
NC1CCN(C(=O)C2CCCN(c3nc(-c4ccccc4)nc4c3CCC4)C2)CC1 (stereo unspecified) | ? | 8% | i | 28µM*
Cc1noc(C)c1[S+](=O)([O-])N1CCN(C(=O)c2nc3cccnc3n(C3CC3)c2=O)CC1 | i | . | . | -5%
CC1(c2noc(-c3ccccn3)n2)CCN(C(=O)CCc2nc3ccc(Cl)cc3[nH]2)CC1 | 50µM* | -16% | i | ?
CN1Cc2nc(-c3cnn(Cc4ccccc4)c3)ccc2OCC1=O | ? | -5%[70.6 µM] | i | ?
COc1cccc(-c2ccnc(-c3nnc(C)n3Cc3ccccc3)c2)c1 | ? | -2%[70.6 µM] | i | 79µM*
Cc1nn(-c2ccccc2)c2c1C(C)N(CC1CN(C(=O)NC(C)C)C1)C2=O (stereo unspecified) | -6% | . | . | -20%
CCc1nc2c(c(-c3ccc(OC)cc3)n1)CCN(C(=O)c1ccccc1F)CC2 | -19% | . | . | 40µM*
Cc1noc(C)c1-c1cc2cc(CO)oc2c(NCCOc2ccccc2)n1 | ? | -14%[70.6 µM] | i | ?
CN(C)c1ccc(NC(=O)Cn2cccc2-c2nc(-c3ccccc3)no2)cc1 | ? | 7% | i | i
Cc1cc(OC2CN(C(=O)c3ccccn3)C2)ccc1F | 79µM* | -7%[70.6 µM] | ? | ?
COc1ccc(CN2CCC(N3CC4CCCN4C3=O)CC2)cc1 (stereo unspecified) | 0%[172 µM] | 2%[70.6 µM] | i | -3%[138 µM]
CNC(=O)[C@@H]1C[C@@H](n2cc(CNC(=O)Nc3ccc(Cl)cc3C)nn2)CN1 | 35µM* | 1% | i | i
Cc1cc(C)cc(-c2ccc(CN)cc2)c1 | 28µM* | . | . | ?
CC(C)C(=O)N1CCCC1c1nc(CCOCC2CC2)no1 (stereo unspecified) | -12% | . | . | -11%
CC1(C)[C@H](Cc2cc(COc3ccccc3)on2)C[C@@H]1NC(=O)COc1ccccc1 | 50µM* | ? | i | 63µM*
